# Shown are actives, neighbours in structure and some others; about 3.6% of the full set was active somewhere.
# A3A deaminase = APOBEC3A ssDNA deaminase inhibitors, primary screen, selectivity assay for APOBEC3G inhibitor project, biochemical, FAM/TAMRA oligo cleavage fluorescence | recombinant A3A, FAM/TAMRA ssDNA deamination fluorescence | DNA dC->dU-editing enzyme APOBEC-3A (Homo sapiens), P31941 | 330,000 compounds, 0.41% hits | inhibition, % at 20 µM | AID 493011, 2011;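 active = at least 40% inhibition at 20 µM here, with at most 30% in a related deaminase screen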
# Target sequence (P31941 whole entry, looked up): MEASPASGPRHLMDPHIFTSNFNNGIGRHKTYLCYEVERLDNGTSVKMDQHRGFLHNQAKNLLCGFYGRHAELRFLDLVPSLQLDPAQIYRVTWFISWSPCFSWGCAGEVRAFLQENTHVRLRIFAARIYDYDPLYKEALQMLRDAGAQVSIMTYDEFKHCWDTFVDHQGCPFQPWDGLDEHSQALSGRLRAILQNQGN
# PHOSPHO1 inh = PubChem AID 1565; Phosphoethanolamine/phosphocholine phosphatase (Homo sapiens), Q8TCT1; recombinant PHOSPHO1, absorbance phosphatase assay; inhibition, % at 13.3 µM; 290,000 compounds, 1.1% hits; in the data active = inhibition above about 60%
# Target sequence (Q8TCT1 whole entry, looked up): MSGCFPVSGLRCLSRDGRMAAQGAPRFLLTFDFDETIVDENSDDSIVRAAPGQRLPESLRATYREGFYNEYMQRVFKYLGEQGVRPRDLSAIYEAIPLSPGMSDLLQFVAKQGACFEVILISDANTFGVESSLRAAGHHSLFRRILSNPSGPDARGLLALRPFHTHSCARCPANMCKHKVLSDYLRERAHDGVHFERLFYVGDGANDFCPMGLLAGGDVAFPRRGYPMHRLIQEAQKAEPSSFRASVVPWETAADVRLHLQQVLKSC
# MITF act = activators of MITF-driven TRPM1 promoter reporter, primary screen, cell-based, SK-MEL-5, luciferase, single point; AID 588334, 2011; 300,000 compounds, 0.75% hits; activation, % at 12.5 µM; SK-MEL-5 TRPM1-promoter luciferase, 24 h; % of positive control, neutral wells = 0;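 active = mean activation of at least 80% with every replicate also reaching 80%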
# esBAF inh = Bmi1 luciferase reporter increase in mESCs, primary screen, esBAF inhibitor project, mouse ES cells, Bmi1 luciferase knock-in, single point; 24 h; 100% = twice the neutral-well signal; reporter increase, % at 12.5 µM; 350,000 compounds, 2% hits; AID 602393, 2012; in the data active = activation above about 40%;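 also: a rise in the Bmi1 reporter signal indicates esBAF inhibition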
# Wnt bcat act = Wnt/beta-catenin pathway activators, primary screen, cell-based, plate reader, single point | Wnt/beta-catenin reporter cell assay, activator | activation, % at 9.35 µM | 300,000 compounds, 1.2% hits; in the data active = activation above about 30%, passing the limit was not always enough
# A3G deaminase = APOBEC3G DNA deaminase inhibitors, primary screen, biochemical, fluorescence, single-stranded DNA substrate, uHTS; DNA dC->dU-editing enzyme APOBEC-3G (Homo sapiens), Q9HC16; 330,000 compounds, 0.28% hits; recombinant A3G, ssDNA deamination FAM/TAMRA fluorescence; inhibition, % at 20 µM;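 active = inhibition of at least 40% at 20 µM, with no more than 30% in the related APOBEC3A deaminase screen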
# Numbers stand for hits; i = inactive; ? = inconclusive; nt = not tested or not shown.
SMILES,A3A deaminase,PHOSPHO1 inh,MITF act,esBAF inh,Wnt bcat act,A3G deaminase
O=C(/C=C/Nc1ccc(F)cc1)c1ccc(Br)cc1,i,i,i,nt,61,i
CC(C)NC(=O)N[C@H]1CC[C@@H](CC(=O)NCCN2CCCC2)O[C@@H]1CO,nt,nt,nt,i,nt,nt
CN1C(=O)c2cc(NC(=O)Nc3cccc(Cl)c3)ccc2OC[C@@H]2O[C@@H](CC(=O)NCCc3ccncc3)CC[C@H]21,nt,nt,nt,i,nt,nt
N/C(=N\OC(=O)c1ccc2ccccc2c1)c1ccccn1,i,i,i,i,i,i
CCNC(=O)C[C@@H]1CC[C@H]2[C@H](COc3ccc(NC(=O)C4CCCCC4)cc3C(=O)N2C)O1,nt,nt,nt,i,nt,nt
Cc1ccc2oc(=O)n(CCCOc3ccccc3)c2c1,i,i,nt,i,42,i
CCCNC(=O)N1[C@H](C#N)[C@H](c2ccc(C3=CCCCC3)cc2)[C@@H]1CO,nt,nt,nt,i,nt,nt
C[C@H]1CN(C(=O)OC(C)(C)C)CCN1c1ccc(N2CC[C@H](O)C2)c(C#N)c1,nt,nt,nt,nt,i,nt
Cc1cc(N2CCN(C(=O)c3ccco3)CC2)n2ncnc2n1,i,i,i,nt,i,i
COc1ccc(-c2oc(=O)c3cc(OC)c(OC)cc3c2-c2ccc3c(c2)OCO3)cc1,i,nt,i,i,i,i
C[C@@H]1CCCCO[C@@H](CN(C)C(=O)Nc2ccc3c(c2)OCO3)[C@H](C)CN([C@@H](C)CO)C(=O)c2cc(NC(=O)CCC(F)(F)F)ccc2O1,nt,nt,nt,i,nt,nt
Cc1cc(NCCCN)nc(-c2ccccc2O)n1,i,i,i,45,nt,i
C[C@@H]1ON(C)[C@H]2C[C@H]3c4[nH]c5c(-c6cccc(F)c6)cccc5c4CCN3C(=O)[C@@H]12,nt,nt,nt,nt,i,nt
Cc1ccc2sc(NC(=O)C3CC3)nc2c1C,i,i,i,63.4,i,i
O=C(COc1ccc(Cl)cc1Cl)NCc1ccncc1,i,i,i,i,nt,i
S=c1[nH]nc(C2CCCCC2)n1/N=C/c1ccccc1,i,i,i,i,i,i
CC(C)COC(=S)Nc1ccccc1,i,i,i,59,nt,i
CO[C@H]1CN(C)C(=O)c2cc(NC(=O)Nc3c(C)noc3C)ccc2OC[C@H](C)N(CCC(F)(F)F)C[C@@H]1C,nt,nt,nt,i,nt,nt
C[C@@H]1CN([C@@H](C)CO)C(=O)c2cc(NC(=O)CCCCCC(=O)Nc3ccccc3N)ccc2O[C@@H]1CN(C)C(=O)NC1CCCCC1,nt,nt,nt,i,nt,nt
O=C(N[C@@H]1CC[C@H](CCn2cc(C3(O)CCCC3)nn2)O[C@@H]1CO)C1CCOCC1,nt,nt,nt,i,nt,nt
COc1ccc2c(c1OC)C(=O)N(c1ccc(C)cc1)C2,i,i,nt,i,44,i
COc1cc(CNn2c(C)n[nH]c2=S)cc(Cl)c1OCc1ccccc1,i,84,i,i,i,i
CCCCNC(=O)CC1Nc2ccccc2NC1=O (stereo not drawn),i,i,i,i,i,i
CCOC(=O)C(C)Sc1nc2c(c(=O)[nH]c(=O)n2C)n1C/C=C(/C)Cl (stereo not drawn),i,64.8,i,nt,nt,i
CCCCC(=O)Nc1cc(C(=O)NCCc2ccccc2)ccc1Cl,i,i,125.8,?,nt,i
SMILES,A3A deaminase,PHOSPHO1 inh,MITF act,esBAF inh,Wnt bcat act,A3G deaminase
N/C(=N\OC(=O)C1CCCCC1)c1ccc(Br)cc1,i,i,nt,66,i,i
CCOc1ccccc1OCC(=O)Nc1cc(C)on1,i,nt,i,i,i,i
Cc1nc2ccc(NC(=O)c3ccc(Cl)s3)cc2s1,i,i,87.1,79.0,i,i
CC1CCN(c2oc(-c3ccccc3Cl)nc2C#N)CC1,i,i,94,53,i,i
COc1cccc(C#Cc2cnc3c(c2)C(=O)N([C@H](C)CO)C[C@@H](C)[C@@H](CN(C)C)O3)c1,nt,nt,nt,i,nt,nt
CCOC(=O)/C=C1/SCC(=O)N1CC(=O)Nc1cccc(F)c1,i,nt,i,i,i,i
Cc1ccc(S(=O)(=O)N(C)C[C@@H]2Oc3ccc(NC(=O)Nc4ccc(F)cc4)cc3C(=O)N([C@H](C)CO)C[C@H]2C)cc1,nt,nt,nt,i,nt,nt
O=C(Nc1ccccn1)c1ccc(NC(=O)c2ccco2)cc1,i,i,86,i,nt,i

# Screening results (PubChem BioAssay)
